Experimental data reported in PMC10156912.

How the values were obtained:
PHD finger protein 12 = PHD finger protein 12 (UniProt Q96QT6); assay: other; cross-linking mass spectrometry; other
Histone deacetylase 2 = Histone deacetylase 2 (UniProt Q92769); assay: cross-link between two proteins; cross-linking mass spectrometry
Sequence of Histone deacetylase 2 (Q92769 whole entry): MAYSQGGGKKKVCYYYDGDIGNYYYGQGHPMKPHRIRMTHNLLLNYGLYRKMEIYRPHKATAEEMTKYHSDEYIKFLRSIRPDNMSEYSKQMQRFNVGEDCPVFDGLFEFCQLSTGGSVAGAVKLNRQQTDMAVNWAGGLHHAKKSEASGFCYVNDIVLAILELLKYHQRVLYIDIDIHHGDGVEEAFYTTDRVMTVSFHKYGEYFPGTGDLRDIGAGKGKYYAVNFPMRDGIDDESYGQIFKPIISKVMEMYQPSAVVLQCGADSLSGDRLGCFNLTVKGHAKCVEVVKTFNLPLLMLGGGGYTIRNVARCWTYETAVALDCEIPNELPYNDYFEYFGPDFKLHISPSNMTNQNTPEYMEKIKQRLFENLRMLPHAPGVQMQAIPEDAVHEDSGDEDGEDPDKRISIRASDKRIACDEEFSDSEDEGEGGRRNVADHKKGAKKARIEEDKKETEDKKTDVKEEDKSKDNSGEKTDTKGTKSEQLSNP

Sequence of PHD finger protein 12 (Q96QT6 whole entry): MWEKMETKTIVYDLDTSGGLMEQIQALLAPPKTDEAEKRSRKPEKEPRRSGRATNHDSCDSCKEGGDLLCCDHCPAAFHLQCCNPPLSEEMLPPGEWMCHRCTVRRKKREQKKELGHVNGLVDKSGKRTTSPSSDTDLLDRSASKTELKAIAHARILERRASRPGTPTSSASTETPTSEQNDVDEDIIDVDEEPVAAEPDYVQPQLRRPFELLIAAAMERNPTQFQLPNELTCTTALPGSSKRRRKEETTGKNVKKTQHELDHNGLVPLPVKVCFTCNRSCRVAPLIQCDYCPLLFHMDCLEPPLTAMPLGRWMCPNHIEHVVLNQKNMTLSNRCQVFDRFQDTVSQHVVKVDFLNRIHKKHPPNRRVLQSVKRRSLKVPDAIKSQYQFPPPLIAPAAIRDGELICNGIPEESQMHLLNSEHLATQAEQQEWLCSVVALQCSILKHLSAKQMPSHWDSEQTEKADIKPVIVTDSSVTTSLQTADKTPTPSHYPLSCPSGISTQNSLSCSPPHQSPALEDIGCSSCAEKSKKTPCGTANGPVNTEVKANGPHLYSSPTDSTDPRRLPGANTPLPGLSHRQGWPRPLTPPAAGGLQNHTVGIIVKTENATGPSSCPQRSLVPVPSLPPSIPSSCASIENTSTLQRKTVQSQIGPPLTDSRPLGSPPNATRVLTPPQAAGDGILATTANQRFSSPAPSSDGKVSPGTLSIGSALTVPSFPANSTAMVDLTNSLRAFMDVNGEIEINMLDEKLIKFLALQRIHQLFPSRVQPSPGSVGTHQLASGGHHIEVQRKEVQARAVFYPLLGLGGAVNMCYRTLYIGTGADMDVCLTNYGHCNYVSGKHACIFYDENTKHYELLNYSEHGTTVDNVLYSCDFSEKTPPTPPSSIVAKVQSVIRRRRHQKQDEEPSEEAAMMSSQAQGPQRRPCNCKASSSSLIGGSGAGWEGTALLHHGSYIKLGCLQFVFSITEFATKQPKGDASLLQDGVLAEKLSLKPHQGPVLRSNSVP

For “Paired amphipathic helix protein Sin3b, O75182”, the “listed as a hit” value (PHD finger protein 12) was “yes” and the “listed as a hit” value (Histone deacetylase 2) was “yes”.
